In PubChem BioAssay AID504904 (The Scripps Research Institute Molecular Screening Center, 2011):
The other results are listed elsewhere or left out. The source made the active and inactive calls. Cut-off read from the data, not from the text of the source: active = activation above about 18%; inactive = the rest.

Target: Mu-type opioid receptor (Homo sapiens) + Delta-type opioid receptor (Homo sapiens) (UniProt P35372+P41143)
Experiment: agonists of MOR-DOR heterodimerization, confirmation, cell-based, luminescence (AID 504904);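 note: 0% = vehicle-treated cells and 100% = reference agonist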
Conditions: cells, luminescence complementation, at 9.3 µM, stronger effect = higher value

Mu-type opioid receptor (Homo sapiens) + Delta-type opioid receptor (Homo sapiens), sequence (P35372 whole entry, looked up): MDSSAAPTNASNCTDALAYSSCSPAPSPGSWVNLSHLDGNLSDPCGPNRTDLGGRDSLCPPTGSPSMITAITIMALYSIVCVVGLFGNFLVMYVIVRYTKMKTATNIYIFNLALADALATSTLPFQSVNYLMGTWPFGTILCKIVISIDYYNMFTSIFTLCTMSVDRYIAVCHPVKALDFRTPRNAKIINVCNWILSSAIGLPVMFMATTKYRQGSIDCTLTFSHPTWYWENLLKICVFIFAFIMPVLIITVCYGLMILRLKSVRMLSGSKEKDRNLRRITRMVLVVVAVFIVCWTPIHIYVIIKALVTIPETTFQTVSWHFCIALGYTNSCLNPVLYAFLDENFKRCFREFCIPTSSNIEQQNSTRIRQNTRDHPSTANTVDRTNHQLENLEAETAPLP
Mu-type opioid receptor (Homo sapiens) + Delta-type opioid receptor (Homo sapiens), sequence (P41143 whole entry, looked up): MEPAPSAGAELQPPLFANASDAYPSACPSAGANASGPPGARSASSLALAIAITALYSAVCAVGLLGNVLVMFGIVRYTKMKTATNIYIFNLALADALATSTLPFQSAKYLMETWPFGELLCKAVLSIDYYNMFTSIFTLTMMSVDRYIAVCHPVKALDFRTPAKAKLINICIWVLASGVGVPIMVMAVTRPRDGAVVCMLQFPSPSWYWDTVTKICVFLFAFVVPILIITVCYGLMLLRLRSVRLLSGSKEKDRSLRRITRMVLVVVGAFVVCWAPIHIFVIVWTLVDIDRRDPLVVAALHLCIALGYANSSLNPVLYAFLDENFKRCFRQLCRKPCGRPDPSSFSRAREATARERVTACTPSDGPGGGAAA

| Compound | activation |
| --- | --- |
| CCOC(=O)C1(CCc2ccccc2)CCN(Cc2ccco2)CC1 | 41.4% (active) |
| COC1C(O)C(C)OC(OC2CCC3(C=O)C(CCC4C3CCC3(C)C(C5=CC(=O)OC5)CCC43O)C2)C1O (centres undefined) | 51.8% (active) |
| C[C@]12CC[C@H](O)C[C@H]1CC[C@@H]1C2CC[C@]2(C)[C@@H](C3=CC(=O)OC3)[C@@H](O)C[C@]12O (some centres undefined) | -3.86% (inactive) |
| CCC1(C)CC(CCNCc2ccc(N(C)C)cc2)(c2ccc(F)cc2)CCO1 (centres undefined) | 137% (active) |
